DT40 TDP1 CPT – growth inhibition of DT40 Tdp1-/-;hTDP1 cells with camptothecin (screen for TDP1 inhibitors) | Potency, µM (titrated, usually from 46.2 µM), without a hit: at the top dose activity change, negative = growth inhibition, usual class: inhibitors | chicken DT40 Tdp1-/-;hTDP1 cells + 20 nM CPT, ATP luminescence, 48 h | 420,000 tested, 12% active; also: potency is read from the fitted curve at half-maximal effect; nearly all actives have a fitted effect of over 55% in size
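Cell growth measured by CellTiter-Glo luminescence after a minimum 48 h, 37 C compound exposure with 20 nM CPT in Tdp1-knockout DT40 cells stably expressing hTDP1, seeded 400/well; qHTS titration format.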
12-LOX inh – inhibitors of human 12S-lipoxygenase ALOX12; Potency, µM (series often up to 108 µM), for the others: at the highest dose activity change, negative = inhibition, usual class: inhibitors; 580,000 tested, 1.1% active; purified 12hLO, xylenol orange hydroperoxide absorbance; AID 1671190; P18054; also: potency is read from the fitted curve at half-maximal effect
Target sequence (P18054 whole entry, looked up): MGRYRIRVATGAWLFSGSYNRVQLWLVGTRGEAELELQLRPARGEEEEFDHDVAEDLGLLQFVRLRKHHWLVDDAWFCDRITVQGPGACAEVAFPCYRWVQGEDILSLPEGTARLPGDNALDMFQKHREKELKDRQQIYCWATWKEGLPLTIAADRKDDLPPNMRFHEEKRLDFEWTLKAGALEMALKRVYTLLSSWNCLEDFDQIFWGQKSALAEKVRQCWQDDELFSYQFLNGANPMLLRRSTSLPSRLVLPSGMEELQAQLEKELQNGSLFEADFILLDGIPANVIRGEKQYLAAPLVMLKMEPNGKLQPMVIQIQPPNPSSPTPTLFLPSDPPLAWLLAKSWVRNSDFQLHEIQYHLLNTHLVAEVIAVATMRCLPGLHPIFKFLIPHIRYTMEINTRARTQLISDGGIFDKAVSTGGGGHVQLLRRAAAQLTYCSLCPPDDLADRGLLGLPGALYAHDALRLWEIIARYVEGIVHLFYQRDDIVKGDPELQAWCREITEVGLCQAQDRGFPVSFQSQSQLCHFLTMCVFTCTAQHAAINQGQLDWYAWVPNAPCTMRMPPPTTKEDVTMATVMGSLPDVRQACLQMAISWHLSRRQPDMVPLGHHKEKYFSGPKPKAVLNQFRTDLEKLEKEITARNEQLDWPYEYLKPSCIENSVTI
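Hydroperoxide product was detected by ferrous iron/xylenol orange as the 573 to 405 nm absorbance ratio. Arachidonic acid at 40 uM (final) was turned over for 30 min at room temperature by 150 nM human 12hLO, pH 7.0 Hepes buffer, after 15 min compound preincubation.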
HT1080 IDH1KD tx – HT-1080 IDH1 knockdown cell toxicity (counter line); HT-1080 IDH1 knockdown viability, ATP luminescence, 48 h; Potency, µM (series often up to 46.1 µM), for inactives: at the highest dose activity, negative = toxicity, actives largely listed as cytotoxic; 360,000 tested, 2% active; AID 686971;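 also: potency is read from the fitted curve at half-maximal effect; 0% = DMSO wells and -100% = cell-free medium wells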
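Using the IDH1-knockdown HT-1080 line run in the same batch and compound series as the NT line, viability after 48 h at 37 °C was determined by CellTiter-Glo luminescence and expressed as % activity.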
IL1B secr inh – inhibitors of inflammasome signaling (IL-1 beta secretion). activity change, % at 57.5 µM. THP-1 LPS/ATP IL-1B secretion, AlphaLISA, 16 h; hits give low values. AID 743279. 360,000 tested, 4.7% active; in the data active = activity change below about -50%; inconclusive = mostly about -30% to -49%
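THP-1 cells pretreated 1 hr with compounds (up to 57.5 uM final), then stimulated with LPS (250 ng/mL final) plus ATP (1.25 mM final); secreted IL-1B measured by AlphaLISA after 16 hr, decreased signal indicating inhibition.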
DT40 TDP1 no CPT – qHTS for Inhibitors of human tyrosyl-DNA phosphodiesterase 1 (TDP1): qHTS in cells in absence of CPT; DT40 Tdp1-/- hTDP1 cells, no CPT, ATP luminescence, 48 h; AID 686978, 2013; 420,000 tested, 15% active; Potency, µM (highest dose often 46.2 µM), without a hit: at the top dose activity change, negative = growth inhibition, most hits filed as inhibitors; also: potency is read from the fitted curve at half-maximal effect; nearly all actives have a fitted effect of over 55% in size
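Cells were dispensed at 400 per well, compounds added by pin tool, plates incubated ≥48 hr at 37 °C, then CellTiter-Glo added for 30 min at room temperature before luminescence reading. Line: DT40 Tdp1-/- complemented with hTDP1; camptothecin omitted.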
HT1080-NT tox – kills 2HG-producing HT-1080-NT fibrosarcoma cells; AID 686970; Potency, µM (titrated, usually from 46.1 µM), for inactives: at the highest dose activity, negative = less viability, usual class: cytotoxic; HT-1080-NT fibrosarcoma viability, CellTiter-Glo ATP luminescence, 48 h; 360,000 tested, 1.6% active;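 also: NT is the 2HG producing partner of a matched IDH1 knockdown line; potency is read from the fitted curve at half-maximal effect; 0% = DMSO-treated cells and -100% = media-only wells without cells; nearly all actives have a fitted effect of over 55% in size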
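Toxicity toward the 2HG-producing NT line was scored as %Activity, normalised to DMSO and no-cell wells, from CellTiter-Glo luminescence after 48 hours' treatment.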
Active calls of the source: *; [ ] = another dose, or the depositor's remark. This excerpt belongs to a sample that is enriched for hits. Unless noted, calls follow the shape of the dose curve; as a rule, active = well fitted curve in the direction sought with a large enough effect; inconclusive = small, poorly fitted or top-dose-only effect, or another doubt; inactive = no such curve, though single readings can be large; an effect the other way counts as inactive or inconclusive. Unless noted, % is scaled to controls: 0 for no effect and ±100 for the full control effect.

`O=C(Nc1cccc(S(=O)(=O)Nc2ccc(Cl)cc2)c1)c1ccc(Cl)nc1` gave DT40 TDP1 CPT 2.3µM*, 12-LOX inh inconclusive, HT1080 IDH1KD tx inconclusive, IL1B secr inh -8, DT40 TDP1 no CPT 0.65µM* and HT1080-NT tox inconclusive.
OC(CNCC1(N2CCCCC2)CCCCC1)COc1ccc(Cl)cc1Cl (stereo unspecified) was read as DT40 TDP1 CPT inconclusive, 12-LOX inh -7%, HT1080 IDH1KD tx 18µM*, IL1B secr inh -91*, DT40 TDP1 no CPT 15µM* and HT1080-NT tox inconclusive.
CC(Sc1nncn1-c1cccc(Cl)c1)c1nc2ccccc2c(=O)[nH]1 (stereo unspecified) was read as 12-LOX inh -5%.
For COCCNC(=O)C1(C)CCCN(C(=O)c2cccc(C(F)(F)F)c2)C1 (stereo unspecified) the results were DT40 TDP1 CPT -18%, 12-LOX inh -9%, HT1080 IDH1KD tx 1%, IL1B secr inh 21, DT40 TDP1 no CPT -17% and HT1080-NT tox 12%.
For CCOC(=O)c1nc(C)n(-c2cc(Cl)ccc2Cl)n1 the results were DT40 TDP1 CPT -4%, 12-LOX inh -4%, HT1080 IDH1KD tx 0%, IL1B secr inh -12, DT40 TDP1 no CPT -7% and HT1080-NT tox -1%.
Screening CC(C)(C)Cc1c(-c2cccc(Cl)c2)nc2ccc(Cl)cn12 returned DT40 TDP1 CPT inconclusive, 12-LOX inh inconclusive, HT1080 IDH1KD tx 3%, IL1B secr inh -20, DT40 TDP1 no CPT inconclusive and HT1080-NT tox 13%.
Screening Nc1ccc(Nc2nc3ccccc3[nH]2)cc1 returned DT40 TDP1 CPT 32%, 12-LOX inh 2%, HT1080 IDH1KD tx -3%, IL1B secr inh inconclusive, DT40 TDP1 no CPT -20% and HT1080-NT tox -9%.
Cc1ccc(C(=O)NCCSc2ccc(Cl)cc2)cc1S(=O)(=O)Nc1ccccc1 was read as DT40 TDP1 CPT inconclusive, 12-LOX inh 2%[57.4 µM], HT1080 IDH1KD tx inconclusive, IL1B secr inh -93*, DT40 TDP1 no CPT inconclusive and HT1080-NT tox inconclusive.
COC(=O)[C@H]1CCCN1C(=O)[C@@H]1C[C@H](NC(=O)NC(C)C)CN1C(=O)CSC was read as 12-LOX inh 11%[176 µM].
`CC1=C(C(=O)N(C)C)CC(CC(=O)NC2CC2)C(=O)N1CCC1=CCCCC1` (stereo unspecified) gave DT40 TDP1 CPT -12%, 12-LOX inh inconclusive, HT1080 IDH1KD tx 0%, IL1B secr inh 11, DT40 TDP1 no CPT -18% and HT1080-NT tox 4%.
O=C(Cc1cccc(Cl)c1)N1CCC(c2nn(-c3ccccc3)c(=O)[nH]2)CC1 was read as 12-LOX inh -8%.
CCN(CC)C(=O)Cn1cc(SCC(=O)Nc2cc(OC)ccc2OC)c2ccccc21 was read as DT40 TDP1 CPT inconclusive, 12-LOX inh 1% and DT40 TDP1 no CPT inconclusive.
Screening CC1(c2ccccc2)N(Cc2ccccc2)C(=O)OC12CCN(Cc1cccnc1)CC2 (stereo unspecified) returned 12-LOX inh 10%[176 µM].
Screening COc1ccc(C(N)c2csc(Nc3ccc(C(=O)c4ccccc4)cc3)n2)cc1 (stereo unspecified) returned DT40 TDP1 CPT inconclusive, 12-LOX inh -8%, HT1080 IDH1KD tx inconclusive, IL1B secr inh -28, DT40 TDP1 no CPT inconclusive and HT1080-NT tox inconclusive.
O=C(O)CCSC1CC(=O)N(c2ccccc2)C1=O (stereo unspecified) was read as DT40 TDP1 CPT -7%, HT1080 IDH1KD tx 10%, IL1B secr inh 14, DT40 TDP1 no CPT 10% and HT1080-NT tox 7%.
`Cc1cc(C)c2sc(NC(=O)C3=COCCO3)nc2c1` gave DT40 TDP1 CPT -11%, 12-LOX inh 318%, HT1080 IDH1KD tx -22%, IL1B secr inh -58*, DT40 TDP1 no CPT -15% and HT1080-NT tox -1%.
For Cc1cccc(N(CC(=O)Nc2ccccc2C(F)(F)F)S(=O)(=O)c2ccccc2)c1C the results were DT40 TDP1 CPT 16µM*, 12-LOX inh 11% and DT40 TDP1 no CPT 15µM*.
For Cc1ccc(CCNc2ncnc3onc(-c4ccc(F)cc4)c23)cc1 the results were DT40 TDP1 CPT -1%, 12-LOX inh 0% and DT40 TDP1 no CPT 2%.
Screening COc1ccc(C(=O)N2CC[C@@H]3CN(c4cnccn4)[C@@H]3C2)c(OC)n1 returned 12-LOX inh 52%.
Screening COC(=O)CN1C(c2ccccc2)=Nc2ccc(Cl)cc2C1c1ccccc1 (stereo unspecified) returned DT40 TDP1 CPT -35%, 12-LOX inh -4%, HT1080 IDH1KD tx -3%, IL1B secr inh -7, DT40 TDP1 no CPT -25% and HT1080-NT tox 5%.
`CC(C)Oc1ccc(CNC(=O)Cc2ccc(NC(=O)N3CCSc4ncccc43)cc2)cc1` gave DT40 TDP1 CPT 16µM*, 12-LOX inh -26% and DT40 TDP1 no CPT 16µM*.
For CC(=O)N1CCC(N2CCC(N3C(=O)C4(CCCCC4)C3c3ccncc3)CC2)CC1 (stereo unspecified) the results were 12-LOX inh 51%.
COc1ccc(-c2ccc3c(c2)S(=O)(=O)c2cccc(C(=O)NCc4ccccc4Cl)c2C3=O)cc1OC was read as DT40 TDP1 CPT 21µM*, 12-LOX inh inconclusive, HT1080 IDH1KD tx 8%, IL1B secr inh 11, DT40 TDP1 no CPT 15µM* and HT1080-NT tox 10%.
Screening O=C(CSc1n[nH]c(-c2ccccc2)n1)N1CCN(c2ccc(F)cc2)CC1 returned DT40 TDP1 CPT inconclusive, 12-LOX inh inconclusive and DT40 TDP1 no CPT 23µM*.
Screening O=C(c1cccs1)c1no[n+]([O-])c1C(=O)c1cccs1 returned DT40 TDP1 CPT 1.8µM*, HT1080 IDH1KD tx inconclusive, IL1B secr inh -97*, DT40 TDP1 no CPT 2.3µM* and HT1080-NT tox 18µM*.
For COC(=O)c1ccccc1NC(=O)C1CCCN(c2nnc(-n3cccc3)s2)C1 (stereo unspecified) the results were DT40 TDP1 CPT 16µM*, 12-LOX inh 23%[57.4 µM], HT1080 IDH1KD tx -12%, IL1B secr inh -15, DT40 TDP1 no CPT 21µM* and HT1080-NT tox 4%.
Screening O=C1C=C(c2ccc(Cl)cc2)CC(c2ccccc2)C1 (stereo unspecified) returned 12-LOX inh -68%.
`CCN(CC)C(=O)CSc1nc2ccccc2c(=O)n1-c1cccc(OC)c1` gave DT40 TDP1 CPT inconclusive, 12-LOX inh 0%, HT1080 IDH1KD tx 1%, IL1B secr inh inconclusive, DT40 TDP1 no CPT 15µM* and HT1080-NT tox -15%.
`Cc1cc(Nc2ccccc2O)c2ccccc2n1` gave DT40 TDP1 CPT inconclusive, 12-LOX inh -10%, HT1080 IDH1KD tx 0%, IL1B secr inh -63*, DT40 TDP1 no CPT inconclusive and HT1080-NT tox -25%.

Compound activity as filed in PubChem.
